An excerpt weighted towards active compounds, which were near 19% of everything screened.
KB-V1 cytotox: kills drug-selected multidrug resistant KB-V1 cells. KB-V1 MDR cells viability, CellTiter-Glo, 72 h. Potency, µM (titrated, usually from 46.1 µM), actives largely listed as cytotoxic. hit rate 3.4% among 400,000; note: nearly all actives have a fitted effect of over 60% in size
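Following 72 h at 37 degrees C with compound, KB-V1 cell viability was read by CellTiter-Glo luminescence, medium being phenol-red-free DMEM plus 10% FBS; concentration-response parameters came from normalized, curve-fitted qHTS data.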
KB-3-1 cytotox: kills parental KB-3-1 adenocarcinoma cells. KB-3-1 viability, CellTiter-Glo ATP luminescence, 72 h. Potency, µM (titrated, usually from 46.1 µM), hits mostly cytotoxic. hit rate 1.4% among 400,000. AID 1347075; note: nearly all actives have a fitted effect of over 60% in size
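Viability of parental KB-3-1 cells, measured by CellTiter-Glo luminescence, followed a 72 h incubation at 37 °C with pinned compounds in phenol-red-free DMEM containing 10% FBS.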
HT1080NT lethal: kills 2HG-producing HT-1080-NT fibrosarcoma cells | HT-1080-NT fibrosarcoma viability, CellTiter-Glo ATP luminescence, 48 h | hit rate 1.6% among 360,000 | Potency, µM (highest dose often 46.1 µM), inactives show top-dose activity, negative = less viability, most hits filed as cytotoxic | AID 686970;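 note: NT is the 2HG producing partner of a matched IDH1 knockdown line; 0% = DMSO-treated cells and -100% = media-only wells without cells; nearly all actives have a fitted effect of over 55% in size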
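Luminescent CellTiter-Glo readout after 48 hours of compound exposure at 37 degrees C defined viability of HT-1080-NT cells. Activity was normalized to DMSO wells and cell-free media wells; concentration-response curves were fitted and assigned curve classes.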
DT40 TDP1 no CPT: qHTS for Inhibitors of human tyrosyl-DNA phosphodiesterase 1 (TDP1): qHTS in cells in absence of CPT. DT40 Tdp1-/- hTDP1 cells, no CPT, ATP luminescence, 48 h. Potency, µM (series often up to 46.2 µM), without a hit: top-dose activity change, negative = growth inhibition, usual class: inhibitors. hit rate 15% among 420,000; note: nearly all actives have a fitted effect of over 55% in size
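DT40 Tdp1-/-;hTDP1 cells, no CPT (DMSO vehicle only), 400 cells/well; compounds pin-transferred; ≥48 hr, 37 °C; CellTiter-Glo 30 min RT dark, luminescence read.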
DT40 TDP1 CPT: DT40-hTDP1 cell growth loss with CPT. chicken DT40 Tdp1-/-;hTDP1 cells + 20 nM CPT, ATP luminescence, 48 h. hit rate 12% among 420,000. AID 686979. Potency, µM (titrated, usually from 46.2 µM), inactives show at the top dose activity change, negative = growth inhibition, most hits filed as inhibitors; note: nearly all actives have a fitted effect of over 55% in size
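Cell growth measured by CellTiter-Glo luminescence after a minimum 48 h, 37 C compound exposure with 20 nM CPT in Tdp1-knockout DT40 cells stably expressing hTDP1, seeded 400/well; qHTS titration format.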
HT1080 IDH1KD tx: HT-1080 IDH1 knockdown cell toxicity (counter line); HT-1080 IDH1 knockdown viability, ATP luminescence, 48 h; Potency, µM (series often up to 46.1 µM), inactives show top-dose activity, negative = toxicity, most hits filed as cytotoxic; hit rate 2% among 360,000; AID 686971;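 note: 0% = DMSO wells and -100% = cell-free medium wells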
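HT-1080-IDH1KD cells (IDH1 knocked down), 750/well in RPMI with 5% FBS, treated with compound 48 h at 37 degrees C. Viability by CellTiter-Glo luminescence, normalised to DMSO and no-cell wells; concentration-response curves classed.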
The depositor's hits bear a star; i = inactive; ? = inconclusive; . = no result shown; [ ] = dose if it differs, or a comment. Calls come from the whole dose curve; as a rule, active = well fitted curve in the direction sought with a large enough effect; inconclusive = small, poorly fitted or top-dose-only effect, or another doubt; inactive = no such curve, though single readings can be large; an effect the other way counts as inactive or inconclusive. Unless noted, % is set by controls: 0 for no effect and ±100 for the full control effect; potency is the fitted concentration of half-maximal effect.

SMILES	KB-V1 cytotox	KB-3-1 cytotox	HT1080NT lethal	DT40 TDP1 no CPT	DT40 TDP1 CPT	HT1080 IDH1KD tx
CCOC(=O)N1CCN(C(=O)CCSc2ccc(C)cc2)CC1	i	i	1%	23µM*	23µM*	-4%
CC1Cc2ccccc2N1C(=O)c1ccc(N2CCCCC2)c([N+](=O)[O-])c1 (stereo not given)	13µM*	i	6%	?	?	3%
COC(=O)c1sccc1S(=O)(=O)N1CCN(c2cc(Cl)ccc2C)CC1	i	i	.	?	?	.
Cc1cc(C)c2sc(N(CCCN(C)C)C(=O)c3ccc(Br)s3)nc2c1	i	i	23µM*	15µM*	?	?
Cc1cc(C)c(OCCCCCn2ccnc2)c(C)c1	?	i	-1%	15µM*	?	-12%
Cc1cc(N2CCN(c3ccc(F)cc3)CC2)nc(-c2ccccc2)n1	i	i	0%	8.2µM*	9.2µM*	15%[9.24 µM]
COc1ccc(C(=O)Cc2cc(OC)c(OC)cc2C(=O)c2ccccc2F)cc1OC	i	i	-4%	?	-21%	-2%
CCc1ccccc1N1CC(c2nc3ccccc3n2Cc2cccc(C)c2)CC1=O (stereo not given)	i	i	.	13µM*	10µM*	.
O=c1c2oc3ccccc3c2n(Cc2cccc(F)c2)c(=O)n1Cc1ccc2c(c1)OCO2	.	.	.	?	-29%	.
COc1cc(CCN(C(=O)c2cc3ccccc3[nH]2)C(c2ccccn2)c2nc3ccccc3[nH]2)cc(OC)c1 (stereo not given)	i	i	-1%	?	?	?
COCCCn1c(-c2cccc(Cl)c2)nc2c1c(=O)[nH]c(=O)n2Cc1ccccc1	?	i	-2%	7.3µM*	?	-1%
CCCOC(=O)c1ccc(NC(=O)C(CC)CC)cc1	i	i	9%	-27%	-1%	15%
Cc1ccc(F)cc1NC(=S)NCCc1ccccc1	i	i	-6%	26µM*	?	-10%
CCc1nnc2n1N=C(c1ccc(-c3cc(Cl)ccc3Cl)o1)CS2	i	i	-17%	?	-26%	0%
Cn1c(OCc2cccnc2)nc2c1c(=O)n(Cc1ccc(Br)cc1)c(=O)n2C	?	i	-1%	?	?	4%
COc1ccc(C(=O)/C(C#N)=N/Nc2ccccc2[N+](=O)[O-])cc1	i	?	2.6µM*	1.8µM*	2.3µM*	2.3µM*
CC(C)(C)OC(=O)N1CCc2onc(-c3ccc(N)cc3)c2C1=O	i	i	7%	-29%	-8%	0%
COc1ccc(OC)c(-n2c(SCC(C)=O)nnc2-c2cccc(S(=O)(=O)N(C)C)c2)c1	i	i	4%	-18%	-15%	-1%
CC(C)(C)C(=O)NC1(C(F)(F)F)C(=O)Nc2c1c(=O)[nH]c(=O)n2-c1ccccc1 (stereo not given)	i	i	.	4%	9%	.
O=C(Cc1ccc(F)cc1)N1CCC(c2nc3c(nnn3Cc3ccc(Cl)cc3)c(=O)[nH]2)CC1	i	i	.	?	?	.
Cc1ccc(S(=O)(=O)N=S(CC2CC2(Cl)Cl)CC2CC2(Cl)Cl)cc1 (stereo not given)	i	?	-11%	26µM*	23µM*	-12%
CCCn1nnc(NC(=O)C(c2ccccc2)c2ccccc2)n1	18µM*	i	2%	-15%	-19%	5%
Cc1c(CN(C)C(=O)c2cc(-c3ccccc3)nc3ccc(Br)cc23)cnn1C	i	i	.	10µM*	21µM*	.
COc1ccc(-c2noc(N3CCC(C(=O)Nc4cc(OC)ccc4OC)CC3)n2)cc1	i	i	-23%	21µM*	21µM*	-4%

Assay outcomes (PubChem BioAssay)
